{
  "source": "PubChem BioAssay AID434962",
  "about": "(The Scripps Research Institute Molecular Screening Center, 2010)",
  "note": "Out of some 320,000 compounds screened, about 1,300 (0.41%) were called active. The entries come from a sample that favours actives as a whole. Unmarked numbers belong to inactive results.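 How the source made its calls: active means percent inhibition above the average of all tested compounds plus 3 SD, set per screening campaign (cut at about 16% in these data); inactive means the rest.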",
  "data": [
    {"target": "Insulin-degrading enzyme (Homo sapiens) (UniProt P14735)", "sequence (P14735 whole entry, looked up)": "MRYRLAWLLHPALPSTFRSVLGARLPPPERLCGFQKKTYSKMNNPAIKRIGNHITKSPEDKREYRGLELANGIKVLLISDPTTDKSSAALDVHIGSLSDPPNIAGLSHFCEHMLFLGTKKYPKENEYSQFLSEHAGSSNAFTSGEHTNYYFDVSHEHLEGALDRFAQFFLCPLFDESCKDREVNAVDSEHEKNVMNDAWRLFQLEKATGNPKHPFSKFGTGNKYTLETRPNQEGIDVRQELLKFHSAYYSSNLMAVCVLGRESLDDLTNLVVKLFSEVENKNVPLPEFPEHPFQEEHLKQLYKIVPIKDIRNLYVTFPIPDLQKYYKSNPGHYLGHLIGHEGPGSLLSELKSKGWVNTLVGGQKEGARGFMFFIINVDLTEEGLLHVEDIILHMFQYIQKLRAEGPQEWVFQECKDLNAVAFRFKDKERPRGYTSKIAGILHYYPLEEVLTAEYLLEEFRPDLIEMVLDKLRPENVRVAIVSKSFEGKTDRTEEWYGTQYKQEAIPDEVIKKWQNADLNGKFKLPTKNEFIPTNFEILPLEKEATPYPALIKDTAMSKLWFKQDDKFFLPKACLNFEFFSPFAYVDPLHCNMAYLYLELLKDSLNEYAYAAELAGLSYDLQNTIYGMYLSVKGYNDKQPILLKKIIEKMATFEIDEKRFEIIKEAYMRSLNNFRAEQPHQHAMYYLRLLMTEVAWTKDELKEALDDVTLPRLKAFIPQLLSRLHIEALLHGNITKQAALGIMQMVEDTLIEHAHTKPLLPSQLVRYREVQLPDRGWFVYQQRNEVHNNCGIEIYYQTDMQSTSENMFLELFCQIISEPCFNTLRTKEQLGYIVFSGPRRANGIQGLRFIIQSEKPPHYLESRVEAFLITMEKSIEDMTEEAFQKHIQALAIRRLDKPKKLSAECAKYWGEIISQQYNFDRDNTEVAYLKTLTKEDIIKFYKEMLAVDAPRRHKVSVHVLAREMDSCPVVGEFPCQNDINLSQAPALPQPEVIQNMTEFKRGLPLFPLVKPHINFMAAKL", "assay": "human IDE inhibitors in live cells, primary screen, fluorescence polarization, HEK cells, FAbetaB substrate (AID 434962);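 further: IDE supplied by intact live HEK cells; FP after avidin binding of uncleaved biotin substrate so inhibition keeps polarization high; 0% = DMSO wells and 100% = 60 µM reference IDE inhibitor Ii1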", "settings": "FAbetaB cleavage, at 5.59 µM, active compounds read high", "values": [
      {"smiles": "COc1ccc(Br)cc1C(=O)Nc1cccc(C)c1C", "inhibition": "2.56%"},
      {"smiles": "Cc1ccc2c(c1)c1ncnc(N3CCc4ccccc4C3)c1n2C", "inhibition": "39.7% (active)"},
      {"smiles": "CCCCN(C(=O)CSCC(=O)Nc1ccc(OC)cc1)c1c(N)n(CCC)c(=O)[nH]c1=O", "inhibition": "-1.31%"},
      {"smiles": "N#C/C(=C/c1ccc(N2CCCCC2)o1)C(=O)NCCc1c[nH]c2ccccc12", "inhibition": "151% (active)"},
      {"smiles": "O=C(Nc1cccc(NC(=O)N2CCN(c3ccccc3)CC2)c1)N1CCN(c2ccccc2)CC1", "inhibition": "3.98%"},
      {"smiles": "Cc1cc(Cl)ccc1OCCCC(=O)NCc1ccccn1", "inhibition": "-0.14%"},
      {"smiles": "CCOC(=O)c1cc(NC(=O)c2ccc(Cl)cc2)c(=O)oc1-c1ccccc1", "inhibition": "1.63%"},
      {"smiles": "CCCCn1c(SCc2ncc(-c3ccccc3)o2)nc2cc(S(N)(=O)=O)ccc21", "inhibition": "2.94%"},
      {"smiles": "O=C(O)c1ccccc1CSc1nc2ccccc2s1", "inhibition": "-2.6%"},
      {"smiles": "CC1(C)Cc2cccc(OCC(=O)N3CCN(c4ccc([N+](=O)[O-])cc4)CC3)c2O1", "inhibition": "18.8% (active)"},
      {"smiles": "CCN1CCCC1Cn1cnc2c([nH]c3cc(OC)ccc32)c1=O", "note": "(stereo not given)", "inhibition": "6.02%"},
      {"smiles": "CCOc1ccc(C2=CC(c3ccccc3)n3ncnc3N2)cc1", "note": "(stereo not given)", "inhibition": "7.53%"},
      {"smiles": "O=C(Oc1ccc(Br)cc1)c1cccnc1", "inhibition": "1.44%"},
      {"smiles": "Cc1c(NC(=O)C(C)OC(=O)c2cc3c4ccccc4n(C)c3s2)c(=O)n(-c2ccccc2)n1C", "note": "(stereo not given)", "inhibition": "-0.34%"},
      {"smiles": "COC1=C/C(=C/c2c(N)n3nc(CC(=O)N4CCOCC4)sc3nc2=O)C=CC1=O", "inhibition": "12.1%"},
      {"smiles": "COCc1[nH][nH]c(=O)c1C=Nc1ccc(F)cc1F", "inhibition": "1.29%"},
      {"smiles": "CCOC(=O)c1c(C)n(C)c2ccc(OC)c(NS(=O)(=O)CC)c12", "inhibition": "-2.79%"},
      {"smiles": "Cc1cc(OCC(=O)N2CCN(c3ncccn3)CC2)ccc1Cl", "inhibition": "-0.8%"},
      {"smiles": "CCN1C(=S)N[C@@H](CCc2ccccc2)[C@H](C(=O)OC)[C@H]1C", "inhibition": "0.06%"},
      {"smiles": "Cc1ccc(-c2cc(C(=O)N3CCc4ccccc4C3)no2)cc1", "inhibition": "-0.51%"},
      {"smiles": "CCN(CC(=O)NCc1ccc(F)cc1)S(=O)(=O)c1ccc(Cl)s1", "inhibition": "7.4%"},
      {"smiles": "CCOc1cc(C(=O)Nc2ncccn2)cc(OCC)c1OCC", "inhibition": "-0.15%"},
      {"smiles": "O=C(Nc1ccc(O)cc1)c1ccc(NC(=O)c2ccco2)cc1", "inhibition": "3.06%"},
      {"smiles": "CCCNC(=O)CSc1nc(Cc2ccccc2)nc2ccccc12", "inhibition": "4.52%"},
      {"smiles": "CCN(CC)C(=O)CSC(Nc1cccc(F)c1)=C(C#N)C#N", "inhibition": "31.4% (active)"},
      {"smiles": "CN1CCNC(=O)C1CC(=O)NCCC1=CCCCC1", "note": "(stereo not given)", "inhibition": "1.39%"},
      {"smiles": "Cn1c(NC(=O)c2ccco2)c(-c2ccccc2Cl)c(=O)c2ccccc21", "inhibition": "-1.57%"},
      {"smiles": "CCN(CC)C(=O)C(=O)Nc1cccc(Br)c1", "inhibition": "1.91%"},
      {"smiles": "CN(C1CCS(=O)(=O)C1)S(=O)(=O)c1ccc2ccccc2c1", "note": "(stereo not given)", "inhibition": "5.04%"},
      {"smiles": "CC1CCCC(NC(=O)COC(=O)[C@@H]2CC(O)CN2S(=O)(=O)c2ccc3c(c2)OCCO3)C1C", "note": "(stereo not given in full)", "inhibition": "2.16%"},
      {"smiles": "Cc1cc(=O)oc2c1ccc1ccccc12", "inhibition": "7.29%"},
      {"smiles": "O=C1N/C(=C/c2cccs2)C(=O)N1Cc1ccc(F)cc1", "inhibition": "-2.86%"},
      {"smiles": "O=C(/C=C/c1ccccc1)Oc1coc(CSc2ncccn2)cc1=O", "inhibition": "4.39%"},
      {"smiles": "CCCN(CCC)S(=O)(=O)c1ccc(C(=O)N2CC3CCC(CC3)C2)cc1", "inhibition": "-1.85%"},
      {"smiles": "COc1ccc(C2C=C(c3ccc(Br)cc3)Nc3nc(NS(C)(=O)=O)nn32)cc1", "note": "(stereo not given)", "inhibition": "76.7% (active)"},
      {"smiles": "CCN1/C(=C\\c2ccc3ccccc3[n+]2CC)Sc2cc(C)ccc21", "inhibition": "73.9% (active)"},
      {"smiles": "Cn1ncc2c(N3CCCCC3)nc(NCCCO)nc21", "inhibition": "4.87%"},
      {"smiles": "CCOC(=O)Cn1c(=O)oc2cc(S(=O)(=O)N(C)Cc3ccco3)ccc21", "inhibition": "3.15%"},
      {"smiles": "COc1ccc(C)cc1NC(=O)c1cc(-c2ccccc2)nc2c1cnn2C(C)C", "inhibition": "1.05%"},
      {"smiles": "Cn1c2ccccc2c2cc(/C=C(\\NC(=O)c3ccccc3)C(=O)NCC(=O)O)ccc21", "inhibition": "32.5% (active)"},
      {"smiles": "O=Cc1c(Nc2ccccc2Cl)nc2ccccn2c1=O", "inhibition": "-3.69%"},
      {"smiles": "Cc1nn(C)cc1C(=O)Nc1ccccc1Br", "inhibition": "2.37%"},
      {"smiles": "CC1=CC2=NC(=O)/C(=C/c3coc4ccccc4c3=O)C(=N)N2O1", "inhibition": "62.1% (active)"},
      {"smiles": "COc1cc(/C=C(\\C#N)c2nc3c(s2)CC(C)CC3)ccc1O", "note": "(stereo not given)", "inhibition": "89.3% (active)"},
      {"smiles": "COc1ccc(N2CCN(Cc3ccc(Br)s3)CC2)cc1", "inhibition": "-4.53%"},
      {"smiles": "COc1cc(/C=C2\\C(=N)N3N=C(CC(=O)N4CCOCC4)SC3=NC2=O)cc(OC)c1OC", "inhibition": "-4.67%"},
      {"smiles": "CC(=O)Nc1ccc(/C=C/C(=O)c2ccccc2)cc1", "inhibition": "1.53%"},
      {"smiles": "Cc1ccc(NC2CCCN(C(=O)CCC3(C)CC3)C2)cc1C", "note": "(stereo not given)", "inhibition": "2.09%"},
      {"smiles": "Cc1ccccc1CN(c1ccc(C(=O)NCC2CCCO2)cc1)S(C)(=O)=O", "note": "(stereo not given)", "inhibition": "10.1%"},
      {"smiles": "Cc1nnc(Sc2nc3c(c(=O)[nH]c(=O)n3C)n2Cc2ccccc2)s1", "inhibition": "1.7%"},
      {"smiles": "Cc1cccc(-n2c(Cc3cc(=O)[nH]c(=O)[nH]3)nnc2SCC(=O)Nc2cccc(C(F)(F)F)c2)c1", "inhibition": "18.2% (active)"},
      {"smiles": "N#C/C(=C\\c1ccc(O)c(O)c1)C(=O)NCc1ccccc1", "inhibition": "30.2% (active)"},
      {"smiles": "O=C(NCCc1c[nH]c2ccccc12)C1CCN(Cc2ccc(Br)cc2)CC1", "inhibition": "-4.77%"},
      {"smiles": "O=S1(=O)CC(NCc2ccccc2)C(Nc2ccc(Cl)cc2)C1", "note": "(stereo not given)", "inhibition": "0.58%"},
      {"smiles": "COc1cccc(CNC(=O)C2CCCN(c3ncnc4c3nc3n4CCCCC3)C2)c1", "note": "(stereo not given)", "inhibition": "8.69%"},
      {"smiles": "C=CCOc1cccc(C2C(C(=O)c3ccc(C)o3)=C(O)C(=O)N2c2nnc(C)s2)c1", "note": "(stereo not given)", "inhibition": "24% (active)"},
      {"smiles": "Cc1ccccc1NC(=O)c1nn(-c2ccc(F)c(F)c2)ccc1=O", "inhibition": "-4.03%"},
      {"smiles": "CN(C)Cc1ccc(F)cc1Sc1cc(Cl)ccc1Cl", "inhibition": "7.05%"},
      {"smiles": "CN(c1ccccc1)c1ccc(/C=c2\\s/c(=C(/C#N)C(=O)C(C)(C)C)n(Cc3ccco3)c2=O)cc1", "inhibition": "31% (active)"},
      {"smiles": "O=C(/C=C/c1ccc(N2CCOCC2)cc1)c1ccccc1", "inhibition": "20.5% (active)"}
    ]}
  ]
}
